# Many of the other results were omitted from the sample, so hits are more common in it than they were.
# IkB signaling: IkB Signaling. Potency, µM (doses to about 57.1 µM). ABC-DLBCL IkBa-CBG/CBR dual luciferase ratio, 4 h; response scale: scaled: untreated 0%, proteasome inhibitor 100%. hit rate 0.04% among 110,000; active = well fitted curve in the direction sought with a large enough effect in the signal ratio, not every such curve was filed as active; inconclusive = small, poorly fitted or top-dose-only effect, or a change in a side signal; the % refers to the signal ratio;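 note: the direction sought is a rising ratio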
#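 Curves were fitted separately to fusion (green), unfused (red) and ratio luminescence, then classed by r2, magnitude and activity. Cells: OCI-Ly3, 4 h compound plus doxycycline at 37C; 10 uM MG-132 defined full response.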
# p53ts 39C tox: qHTS Screen for Compounds that Selectively Target Cancer Cells with p53 Mutations: Cytotoxicity of p53ts Cells at the Nonpermissive Temperature; AID 902, 2007; Potency, µM (doses to about 46.1 µM), actives largely listed as cytotoxic; H1299-p53A138V viability at 39C, ATP luminescence, 24 h; hit rate 1.5% among 130,000; note: nearly all actives have a fitted effect of over 55% in size
# p53ts 32C kill: qHTS Screen for Compounds that Selectively Target Cancer Cells with p53 Mutations: Cytotoxicity of p53ts Cells at the Permissive Temperature; H1299-p53A138V at 32C, ATP luminescence viability, 24 h; hit rate 0.93% among 130,000; Potency, µM (top dose mostly 46.1 µM), actives largely listed as cytotoxic; note: nearly all actives have a fitted effect of over 55% in size
#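 ATP-content luminescence (ATPlite) read-out after 24 h compound exposure at 32C in H1299-p53A138V cells (600/well). Tested up to 46 uM. Normalized to DMSO (0%) and 100 uM tamoxifen (100% killing); Hill-fit AC50.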
# FLuc inh: qHTS Assay for Inhibitors of Firefly Luciferase. Luciferin 4-monooxygenase (Photinus pyralis), P08659. purified firefly luciferase, luminescence, 8 min. Potency, µM (doses to about 57.1 µM), usual class: inhibitors. hit rate 2.2% among 72,000; note: nearly all actives have a fitted effect of over 40% in size
# Target sequence (P08659 whole entry, looked up): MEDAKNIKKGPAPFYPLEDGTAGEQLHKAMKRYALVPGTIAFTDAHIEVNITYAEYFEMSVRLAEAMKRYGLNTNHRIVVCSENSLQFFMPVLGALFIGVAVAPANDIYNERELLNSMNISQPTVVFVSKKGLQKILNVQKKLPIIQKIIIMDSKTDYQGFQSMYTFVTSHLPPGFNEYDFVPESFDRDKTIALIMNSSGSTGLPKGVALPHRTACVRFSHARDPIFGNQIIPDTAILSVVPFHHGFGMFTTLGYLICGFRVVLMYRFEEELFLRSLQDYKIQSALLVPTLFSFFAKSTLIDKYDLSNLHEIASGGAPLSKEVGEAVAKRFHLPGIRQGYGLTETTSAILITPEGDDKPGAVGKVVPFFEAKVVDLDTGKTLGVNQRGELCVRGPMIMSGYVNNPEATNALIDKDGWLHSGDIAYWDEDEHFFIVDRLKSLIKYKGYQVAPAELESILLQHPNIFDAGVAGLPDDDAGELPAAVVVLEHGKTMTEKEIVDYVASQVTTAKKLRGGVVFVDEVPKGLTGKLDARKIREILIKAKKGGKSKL
#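 Firefly luciferase (PKLight detection mix) with 10 uM ATP in pH 7.2 imidazole buffer (KCl, MgCl2, Tween 20, BSA). Compounds tested across a concentration series (qHTS). Luminescence read after 8 min at ambient temperature.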
# IMPase inh: qHTS Assay for Identifying the Cell-Membrane Permeable IMPase Inhibitors; inhibition (IP1 accumulation), % at 46.1 µM; CHO-M1 cells, IP1 accumulation, HTRF TR-FRET ratio; Inositol monophosphatase 1 (Rattus norvegicus), P97697; 120,000 tested, under 10 active; active = well fitted curve in the direction sought with a large enough effect in the signal ratio, not every such curve was filed as active; inconclusive = small, poorly fitted or top-dose-only effect, or a change in a side signal; inactive = no such curve, though single readings can be large or run the other way; the % refers to the signal ratio;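 note: cells stimulated with carbachol in lithium chloride buffer; higher means more IMPase inhibition seen as more IP1 and lower FRET ratio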
#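 Carbachol-driven Gq signalling in CHO-M1 cells (2000/well) generates IP1. Compounds that block IMPase raise IP1 and so reduce the FRET signal from Eu-anti-IP1 and d2-IP1 after a 10 min room-temperature lysis.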
# Hsp90 Hop PPI: qHTS Assay for Disrupters of an Hsp90 Co-Chaperone Interaction; Hsp90 C-terminal peptide / TPR2A (Hop) interaction, human; AlphaScreen TPR2A-His6 binding biotin-Hsp90 C-terminal peptide; Potency, µM (highest dose often 57 µM); hit rate 0.44% among 71,000; AID 595, 2007; active = well fitted curve in either direction with a large enough effect; inconclusive = small, poorly fitted or top-dose-only effect, or another doubt
# A number is an active result; – = inactive; ? = inconclusive; · = no result shown; [ ] = remark or other dose. Unless noted, calls come from the whole dose curve; as a rule, active = well fitted curve in the direction sought with a large enough effect; inconclusive = small, poorly fitted or top-dose-only effect, or another doubt; inactive = no such curve, though single readings can be large; an effect the other way counts as inactive or inconclusive.
SMILES,IkB signaling,p53ts 39C tox,p53ts 32C kill,FLuc inh,IMPase inh,Hsp90 Hop PPI
CC(=O)c1c(C)nn(C(=O)c2cccs2)c1C,–,–,–,–,–,–
COc1ccccc1-c1nnc(NC(=O)c2ccc(S(=O)(=O)N(C)Cc3ccccc3)cc2)o1,–,12.6µM,–,–,–,–
CN(Cc1ccccc1)S(=O)(=O)c1ccc(C(=O)Nc2nnc(C3CC3)o2)cc1,?,12.6µM,–,–,–,?
Cc1ccc(NC(=O)c2ccc3c(c2)OCCO3)cc1,·,·,·,·,–,·
Cc1ccccc1OCCCN1C(=O)C(=O)c2cccc(C)c21,?,–,–,–,–,–
Cc1cc(C)cc(NC(=O)c2cccc(C(=O)Nc3cc(C)cc(C)c3)c2)c1,–,–,–,·,–,·
COc1ccccc1-c1nnc(SCC(=O)Nc2ccc(Cl)cc2Cl)o1,–,–,–,–,–,–
c1ccc(-c2nnc(-c3ccccc3)o2)cc1,·,·,·,·,–,·
Nc1[nH]c(=S)[nH]c(=O)c1N=Nc1c(Br)cc(S(N)(=O)=O)cc1Br,–[11.4 µM],–[9.22 µM],–[9.22 µM],–[11.4 µM],·,–[11 µM]
COc1cc(C(=O)Nc2ccc3c(c2)OCCO3)ccc1OC(C)C,–,?,?,13µM,–,–
COC(=O)c1ccc(N/C=C/C(=O)c2ccc(OC)c(OC)c2)cc1,·,·,·,·,–,·
COc1ccc2nc(N=Nc3ccc(N(C)C)cc3)sc2c1,·,·,·,·,–,·
COC1(OC)N=C(N)C2(C#N)C(c3ccccc3)NC(C)=CC12C#N (stereo not given),·,·,·,·,–,·
CCc1cccc(NC(=O)c2cc3c(=O)n(Cc4ccc(OC)cc4)ccc3nc2C)c1,?,–,–,·,·,·
CCCNC(=O)C1CCC(Cn2c(=O)c3sccc3n(CC(=O)NCc3cccc(OC)c3OC)c2=O)CC1 (stereo not given),–,–,–,·,·,·
Cc1cccc(Cn2nnc3c(=O)[nH]c(C4CCCN(C(=O)c5ccc(C(C)(C)C)cc5)C4)nc32)c1 (stereo not given),–,25µM,?,·,·,·
CC1CCN(C(=O)C2COc3ccccc3C2)CC1 (stereo not given),–,–,–,·,·,·
Cc1cc(C)n(CCOC(=O)c2sc3ccccc3c2Cl)n1,–,–,–,15.8µM,?,–
COc1ccc(CN2CCOCC2)cc1,·,·,·,·,–,·
CCOC(=O)c1ccc2nc(NC(=O)c3ccco3)sc2c1,?,?,?,15.8µM,–,–
O=C(c1cc2ccccc2oc1=O)N1CCN(c2ccc(N3CCOCC3)nn2)CC1,–,?,?,16µM,?,–
CCN(CC)C(=O)c1ccc2c(c1)N(Cc1ccc(C(F)(F)F)cc1)C(=O)c1ccccc1S2,?,?,–,·,·,·
O=C(NCC12CC3CC(CC(C3)C1)C2)c1cc2n(n1)C(C(F)(F)F)CC(c1ccco1)N2 (stereo not given),–,20µM,–,–,–,?
O=C(N/N=C/c1sc2ccccc2c1O)c1ccccc1,·,7.1µM,·,·,–,·
Clc1cccc(-n2ncc3c(N4CCCCCC4)ncnc32)c1,?,13µM,?,·,·,·
CC(C)CCNC(=O)CN1C(=O)c2cccnc2Oc2ccccc21,–,–,–,·,·,·
Cc1cccnc1Nc1nc(-c2ccc(O)cc2O)cs1,–,–,–,15.8µM,–,–
COc1cc2ccccc2cc1C(=O)N1CCN(c2nc3ccc(F)cc3s2)CC1,?,–,–,·,·,·
Brc1cccc(-c2nnc(-c3ccccc3)o2)c1,–,–,?,16µM,–,–

# Assay outcomes from PubChem BioAssay.
